Assay results published in PubChem BioAssay (NCI).
This is part of a sample that, as a whole, favours compounds with a hit. Of some 83,000 tested, about 20% had one in any assay.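 Growth was measured after 48 h exposure to one concentration of compound in 96-well plates. Values under 10 count as active.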 Activity calls are given as the source filed them.

Key:
Experiment in all cases: NCI-60 one-dose screen, 48 h (100 = growth as untreated, 0 = no growth, -100 = all killed)
Details in all cases: 10 µM unless noted
[1] = system: HCT-15 colon
[2] = system: HT29 colon
[3] = system: SNB-75 CNS
[4] = system: SNB-19 CNS
[5] = system: U251 CNS
[6] = system: PC-3 prostate
[7] = system: SK-MEL-5 melanoma
[8] = system: UACC-62 melanoma
[9] = system: LOX IMVI melanoma
[10] = system: SK-MEL-28 melanoma
[11] = system: SK-MEL-2 melanoma
[12] = system: EKVX NSCLC
[13] = system: SN12C renal
[14] = system: UO-31 renal
[15] = system: TK-10 renal
[16] = system: ACHN renal
[17] = system: CAKI-1 renal
[18] = system: A498 renal
[19] = system: CCRF-CEM leukemia
[20] = system: MOLT-4 leukemia

Measured: growth

CCN(C(=O)N1CCN(c2cc3c(cc2F)c(=O)c(C(=O)O)cn3C2CC2)CC1)c1nc(-c2ccc(C)cc2)cs1
inactive: [3] 30.5% | [4] 18.8% | [5] 16.3% | [6] 10.8% | [10] 34.1% | [12] 14.3% | [15] 38.3% | [19] 21.4% | [20] 14.3%
active: [1] 8.05% | [2] 3.55% | [7] -32.8% | [8] -3.01% | [9] 7.36% | [11] -1.1% | [13] 5.47% | [14] 5.96% | [16] 6.68% | [17] 7.79% | [18] -2.94%

C=CCn1c(SCC(=O)Nc2ccc(C(=O)/C=C/c3cc(OC)c(OC)c(OC)c3)cc2)nnc1-c1cc(-c2ccc(OC)cc2)nc2ccccc12
inactive: [1] 83.4% | [2] 101% | [3] 85.1% | [4] 90.3% | [5] 88.3% | [6] 80% | [7] 94.9% | [8] 90.1% | [9] 94.9% | [10] 101% | [11] 102% | [12] 100% | [13] 90.3% | [14] 76.3% | [15] 121% | [16] 89.2% | [17] 81.5% | [18] 89% | [19] 66.6% | [20] 66.4%

CCCCCCC(=O)Nc1ncc(Cc2ccc(C)cc2)s1
active: [3] -0.16%
inactive: [1] 35.5% | [2] 15.4% | [4] 44.2% | [5] 39% | [6] 41.7% | [7] 36.9% | [8] 31.1% | [9] 44.1% | [10] 66.5% | [11] 63.4% | [12] 53.4% | [13] 49.4% | [14] 44.8% | [15] 65.8% | [16] 46.3% | [17] 35.2% | [18] 19.5% | [19] 21.3% | [20] 35.2%

CCCCCCCC/C=C\CCCCCCCCOc1ccccc1CC(=O)NCC[N+]1(C)CCCCC1
active: [2] 9.78% | [6] 3.49%
inactive: [1] 102% | [3] 49.3% | [4] 52.6% | [5] 39% | [7] 86.5% | [8] 53.8% | [9] 75.7% | [10] 84.2% | [11] 88.2% | [12] 93.4% | [13] 43.2% | [14] 94.8% | [15] 75.8% | [16] 110% | [17] 81.9% | [18] 94.6% | [19] 23.1% | [20] 20.5%

Cc1cccc(NC(=O)CSc2nc3ccc([N+](=O)[O-])cc3[nH]2)c1
inactive: [1] 75.1% | [2] 90.4% | [3] 70% | [4] 80.3% | [5] 74.5% | [6] 75.1% | [7] 52% | [8] 42.6% | [9] 81.4% | [10] 80.7% | [11] 98.5% | [12] 70.9% | [13] 80.7% | [14] 54.2% | [15] 97.3% | [16] 82.5% | [17] 61.4% | [18] 63.5% | [19] 78.4% | [20] 77.2%

FC(F)(F)c1[nH]ncc1-c1nc2c(N3CCCCC3)cc3[nH]ncc3c2c2c1CCCC2
active: [1] 5.17% | [2] 1.21% | [3] -73.8% | [4] 7.25% | [5] 3.57% | [6] 0.448% | [7] -68.2% | [8] -49.9% | [9] -68.9% | [10] -6.99% | [11] -34% | [13] 2.49% | [14] -19.6% | [15] 1.88% | [16] 4.67% | [17] 5.43% | [18] -71.6% | [19] 4.61% | [20] -0.165%
inactive: [12] 13.2%

Cc1ccc(C)c2c1C(O)(C#Cc1ccccc1)c1ccccc1C2(O)C#Cc1ccccc1 (stereo not given)
inactive: [1] 27.7% | [2] 38.9% | [3] 48.3% | [4] 70.4% | [5] 34.3% | [6] 29.4% | [7] 36.8% | [8] 53.4% | [9] 42.5% | [10] 80.4% | [11] 15.9% | [12] 38.5% | [13] 71.5% | [14] 19.6% | [15] 58.8% | [16] 49.7% | [17] 71.9% | [18] 69.2% | [19] 27.5% | [20] 19.5%

CCC(C)Nc1ccc(NC(C)CC)cc1 (stereo not given)
inactive: [1] 97.7% | [2] 71.5% | [3] 83.2% | [4] 101% | [5] 87.9% | [6] 80.7% | [7] 100% | [8] 87.1% | [9] 74% | [10] 104% | [11] 91.6% | [12] 86% | [13] 19.8% | [14] 84.4% | [15] 107% | [16] 85.5% | [17] 96.2% | [18] 97.5% | [19] 79% | [20] 59.1%

Nc1ncnc2c1c(-c1ccc(Oc3ccccc3)cc1)nn2CC1SSCC1O (stereo not given)
inactive: [1] 65.3% | [2] 39.2% | [3] 43.5% | [4] 45.5% | [5] 39.7% | [6] 61.7% | [9] 19.2% | [11] 56.8% | [13] 49.1% | [16] 25.9% | [17] 42.5% | [18] 27.8%
active: [7] -42.9% | [8] -76.1% | [10] 2.15% | [12] 4.11% | [14] -3.62% | [15] 8.91% | [19] 9.92% | [20] -33.3%

CN1CCN(Cc2ccc(NC(=O)c3cncc(C#Cc4cncc5[nH]ncc45)c3)cc2C(F)(F)F)CC1
inactive: [1] 10.6% | [2] 11.1% | [3] 20% | [4] 45.5% | [5] 25.1% | [7] 13.2% | [12] 26.3% | [15] 12.5%
active: [6] 1.19% | [8] -49.2% | [9] -90% | [10] -15.2% | [11] -52.4% | [13] 8.48% | [14] -25% | [16] -0.725% | [17] -52% | [18] -49.5% | [19] 7.31% | [20] 3.77%

COc1cc(-c2nc(NC(C)=O)sc2-c2ccnc(NCCNS(=O)(=O)c3ccccc3)n2)ccc1Cl
inactive: [1] 31.7% | [3] 15.7% | [4] 53.9% | [5] 31.5% | [6] 16.3% | [8] 23% | [9] 32.1% | [10] 35.6% | [12] 45.4% | [13] 48.2% | [14] 63.3% | [15] 39.5% | [16] 44% | [17] 57.9% | [18] 27.1% | [19] 13% | [20] 15.5%
active: [2] 3.97% | [7] 1.64% | [11] -12.6%

CCOC(=O)C1CCN(c2ccc(N3C[C@@H](CNCc4ccc(C(=N)N)cc4)OC3=O)cc2)CC1
inactive: [1] 102% | [2] 105% | [3] 83.8% | [4] 98.9% | [5] 104% | [6] 94.4% | [7] 103% | [8] 97.3% | [9] 96.4% | [10] 105% | [11] 112% | [12] 99.4% | [13] 97.6% | [14] 77.8% | [15] 97.5% | [16] 102% | [17] 89.4% | [18] 108% | [19] 98.5% | [20] 101%

N=C(N)c1ccc(-c2ccc(-c3ccc(Cl)cc3)o2)o1
active: [1] -78.1% | [2] -58.3% | [4] -68.3% | [5] -95.5% | [8] -67.4% | [9] -73% | [13] -58.9% | [19] -20.3% | [20] -28.9%
inactive: [3] 69.8% | [6] 43.9% | [7] 76% | [10] 96.9% | [11] 82.1% | [12] 68.3% | [14] 46% | [15] 72.1% | [16] 28.3% | [17] 54.2% | [18] 61.3%

COc1cc(C2=NN(C(C)=O)C(c3ccc(N(C)C)cc3)C2)cc(OC)c1OC (stereo not given)
inactive: [1] 102% | [2] 108% | [3] 96.2% | [4] 89.8% | [5] 97.3% | [6] 105% | [7] 91.1% | [8] 87.9% | [9] 96.5% | [10] 106% | [11] 90% | [12] 94.7% | [13] 86.4% | [14] 79.6% | [15] 109% | [16] 91.8% | [17] 15.3% | [18] 76% | [19] 14.6% | [20] 80.8%

Cn1ncc2ccc(-c3nc(-c4ccccc4)[nH]c3-c3n[nH]c(=O)n3C3CC3)cc21
inactive: [1] 100% | [2] 87.1% | [3] 81.2% | [4] 95.9% | [5] 100% | [6] 77.9% | [7] 98.8% | [8] 100% | [9] 97.2% | [10] 102% | [11] 101% | [12] 96% | [13] 101% | [14] 93.1% | [15] 103% | [16] 97% | [17] 94.8% | [18] 48.7% | [19] 96.4% | [20] 93.5%
